The results in this text go back to PubChem BioAssay (EPA / NIEHS).

Calls of active or inactive are those of the source. Rule for the calls: active = hit-call score of the fitted dose curve at least 0.9, where 1 is the maximum; inactive = score below 0.9.

Read-out in assay [1]: TIMP metallopeptidase inhibitor 1 (TIMP1), TIMP1 (gene 7076)
In words: BSK_hDFCGF_TIMP1: BioMAP Diversity Plus: hDFCGF Assay for TIMP metallopeptidase inhibitor 1 (TIMP1) Biomarker Activity (AID 2283062). The conditions noted are these: primary human foreskin fibroblasts; actives raise or lower the signal. The method, boiled down:
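Fibroblasts from human foreskin are treated with test chemical and harvested at 24 h. TIMP-1 is quantified by ELISA, and gain or loss of signal is scored against DMSO.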

Read-out in assay [2]: Matrix Metallopeptidase 1 (MMP1), MMP1 (gene 4312)
In words: BSK_hDFCGF_MMP1: BioMAP Diversity Plus: hDFCGF Assay for Matrix Metallopeptidase 1 (MMP1) Biomarker Activity (AID 2283064). The conditions noted are these: primary human foreskin fibroblasts; actives raise or lower the signal. The method, boiled down:
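ELISA read-out of MMP1 from human foreskin fibroblasts (primary skin cells), 24 h post-dose. Gain or loss of signal was fitted bidirectionally versus DMSO negative control; cytotoxicity was checked by SRB in parallel cultures.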

Read-out in assay [3]: Vascular cell adhesion molecule 1 (VCAM1), VCAM1 (gene 7412)
In words: BSK_hDFCGF_VCAM1: BioMAP Diversity Plus: hDFCGF Assay for Vascular cell adhesion molecule 1 (VCAM1) Biomarker Activity (AID 2283065).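 For AC50: VCAM-1 protein level quantified by ELISA after 24 h chemical exposure.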 The conditions noted are these: primary human foreskin fibroblasts; actives raise or lower the signal. Put shortly: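 Cells are dosed, cultured for 24 h, then VCAM-1 is quantified by ELISA; signal increases and decreases are both fitted relative to DMSO.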

Read-out in assay [4]: Plasminogen activator inhibitor-1 (PAI1), SERPINE1 (gene 5054)
Description: BSK_hDFCGF_PAI1: BioMAP Diversity Plus: hDFCGF Assay for Plasminogen activator inhibitor-1 (PAI1) Biomarker Activity (AID 2283066). The following applies: primary human foreskin fibroblasts; actives raise or lower the signal. The method, boiled down: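 ELISA readout of PAI-1 from primary human skin fibroblast cultures, 24 h after compound addition. Gain or loss of signal was fitted bidirectionally against DMSO baseline.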

Read-out in assay [5]: Intercellular Adhesion Molecule 1 (ICAM1), ICAM1 (gene 3383)
Description: BSK_KF3CT_ICAM1: BioMAP Diversity Plus: KF3CT Assay for Intercellular Adhesion Molecule 1 (ICAM1) Biomarker Activity (AID 2283067). The following applies: primary human keratinocytes with fibroblasts; actives raise or lower the signal. Put shortly:
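Dose the keratinocyte/fibroblast co-culture, wait 24 h, measure ICAM-1 by ELISA, then fit increases or decreases against DMSO. Cytotoxicity is checked in parallel cultures by SRB total-protein staining.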

Read-out in assay [6]: Interferon-gamma inducible Protein 10 (IP10), CXCL10 (gene 3627)
Description: BSK_KF3CT_IP10: BioMAP Diversity Plus: KF3CT Assay for Interferon-gamma inducible Protein 10 (IP10) Biomarker Activity (AID 2283068). The following applies: primary human keratinocytes with fibroblasts; actives raise or lower the signal. The method, boiled down:
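Signal is secreted/surface IP-10 by ELISA in a human primary skin co-culture of keratinocytes and foreskin fibroblasts, taken 24 h post-dosing; DMSO served as negative control.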

Read-out in assay [7]: Interleukin-1 alpha (IL1a), IL1A (gene 3552)
Description: BSK_KF3CT_IL1a: BioMAP Diversity Plus: KF3CT Assay for Interleukin-1 alpha (IL1a) Biomarker Activity (AID 2283070). The conditions noted are these: primary human keratinocytes with fibroblasts; actives raise or lower the signal. Put shortly: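 Primary skin co-culture (keratinocytes, foreskin fibroblasts), 24 h exposure; ELISA for IL-1a; bidirectional curve fit vs DMSO.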

Read-out in assay [8]: TIMP metallopeptidase inhibitor 2 (TIMP2), TIMP2 (gene 7077)
Description: BSK_KF3CT_TIMP2: BioMAP Diversity Plus: KF3CT Assay for TIMP metallopeptidase inhibitor 2 (TIMP2) Biomarker Activity (AID 2283071). The conditions noted are these: primary human keratinocytes with fibroblasts; actives raise or lower the signal. Put shortly: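 ELISA readout of TIMP-2 in keratinocyte plus foreskin fibroblast co-cultures (human skin primary cells), 24 h post-dose. Gain or loss of signal fitted relative to DMSO.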

Read-out in assay [9]: Transforming growth factor beta 1 (TGFb1), TGFB1 (gene 7040)
Description: BSK_KF3CT_TGFb1: BioMAP Diversity Plus: KF3CT Assay for Transforming growth factor beta 1 (TGFb1) Biomarker Activity (AID 2283072). The conditions noted are these: primary human keratinocytes with fibroblasts; actives raise or lower the signal. Put shortly:
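Read-out: ELISA for TGF-b1 in keratinocyte/foreskin fibroblast human skin co-culture, 24 h after dosing; bidirectional curve fit vs DMSO baseline; gain or loss of signal scored.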

Read-out in assay [10]: C-C motif chemokine 2 (Homo sapiens) (UniProt P13500)
Description: BSK_KF3CT_MCP1: BioMAP Diversity Plus: KF3CT Assay for Monocyte Chemoattractant Protein 1 (MCP1/CCL2) Biomarker Activity (AID 2283073). The conditions noted are these: primary human keratinocytes with fibroblasts; actives raise or lower the signal. The method, boiled down: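 Keratinocytes and foreskin fibroblasts were co-cultured, dosed with chemical, and sampled 24 h later. MCP-1 was quantified by ELISA, and the endpoint was analyzed with bidirectional fitting using DMSO as negative control.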

Read-out in assay [11]: Matrix Metallopeptidase 9 (MMP9), MMP9 (gene 4318)
In words: BSK_KF3CT_MMP9: BioMAP Diversity Plus: KF3CT Assay for Matrix Metallopeptidase 9 (MMP9) Biomarker Activity (AID 2283074).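 For AC50: MMP9 protein level quantified by ELISA in the co-culture.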 The following applies: primary human keratinocytes with fibroblasts; actives raise or lower the signal. The method, boiled down:
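ELISA read-out of MMP-9 at 24 h post-dosing in a co-culture of human skin keratinocytes and foreskin fibroblasts. Gain or loss of signal was fitted in both directions against DMSO.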

Read-out in assay [12]: urokinase plasminogen activator (uPA), PLAU (gene 5328)
Description: BSK_KF3CT_uPA: BioMAP Diversity Plus: KF3CT Assay for urokinase plasminogen activator (uPA) Biomarker Activity (AID 2283075). The conditions noted are these: primary human keratinocytes with fibroblasts; actives raise or lower the signal. The method, boiled down:
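Skin co-culture (keratinocytes + foreskin fibroblasts), human primary; 24 h post-dose; uPA by ELISA; gain/loss fit vs DMSO baseline.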

Read-out in another assay: CD40, CD40 (gene 958)
In words: BSK_LPS_CD40: BioMAP Diversity Plus: LPS Assay for CD40 Biomarker Activity (AID 2283076). The conditions noted are these: primary human HUVEC with PBMC; actives raise or lower the signal. The method, boiled down: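 CD40 signal, measured by ELISA, is fitted in both directions relative to DMSO vehicle. The system is an LPS-driven human vascular primary co-culture of endothelial cells and PBMC, sampled 24 h after compound addition.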

Read-out in assay [13]: E-selectin (Homo sapiens) (UniProt P16581)
In words: BSK_LPS_Eselectin: BioMAP Diversity Plus: LPS Assay for Eselectin Biomarker Activity (AID 2283077). The following applies: primary human HUVEC with PBMC; actives raise or lower the signal. Put shortly: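 Signal of E-selectin, detected by ELISA, served as the endpoint; cells were umbilical vein endothelium with PBMC, read 24 h after treatment. DMSO defined baseline, and both increases and decreases were fitted.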

Read-out in assay [14]: Interleukin-8 (IL8), CXCL8 (gene 3576)
In words: BSK_LPS_IL8: BioMAP Diversity Plus: LPS Assay for Interleukin-8 (IL8) Biomarker Activity (AID 2283078). The conditions noted are these: primary human HUVEC with PBMC; actives raise or lower the signal. The method, boiled down: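 Endothelial cells and PBMC from human donors are co-cultured, treated with chemicals and LPS, then assayed for IL-8 by ELISA after 24 h. Parallel SRB staining (0.1% SRB after 10% TCA fixation, 560 nm) flags cytotoxicity.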

Assay [15] in a line: BSK_LPS_SRB: Viability Assessment in the BioMAP Diversity Plus: LPS Assay (AID 2283079).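 Note: total protein by sulforhodamine B absorbance as a cytotoxicity measure; measured one day after compound addition.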 The following applies: primary human HUVEC with PBMC. The method, boiled down:
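Overt cytotoxicity was gauged by sulforhodamine B total-protein staining in a primary human vascular endothelial and mononuclear cell co-culture 24 h post-dosing. Activity was fitted in both directions relative to DMSO.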

Read-out in assay [16]: Interleukin-1 alpha (IL1a), IL1A (gene 3552)
In words: BSK_LPS_IL1a: BioMAP Diversity Plus: LPS Assay for Interleukin-1 alpha (IL1a) Biomarker Activity (AID 2283080). The following applies: primary human HUVEC with PBMC; actives raise or lower the signal. The method, boiled down: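 Measured: IL-1 alpha via ELISA at 24 h in LPS-activated human umbilical vein endothelium–PBMC co-culture. Baseline: DMSO, bidirectional fitting.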

Read-out in assay [17]: Monocyte Chemoattractant Protein-1 (MCP1), CCL2 (gene 6347)
In words: BSK_LPS_MCP1: BioMAP Diversity Plus: LPS Assay for Monocyte Chemoattractant Protein-1 (MCP1) Biomarker Activity (AID 2283081).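 For AC50: secreted MCP-1 protein quantified by ELISA in culture supernatant.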 The conditions noted are these: primary human HUVEC with PBMC; actives raise or lower the signal. Put shortly:
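LPS-stimulated HUVEC/PBMC co-culture; chemical, 24 h; MCP-1 by ELISA; bidirectional fit vs DMSO; cytotoxicity via SRB (0.1% stain, 10% TCA fix, 560 nm) in parallel wells.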

Assay [18] in a line: BSK_KF3CT_SRB: Viability Assessment in the BioMAP Diversity Plus: KF3CT Assay (AID 2283069). The conditions noted are these: primary human keratinocytes with fibroblasts. The method, boiled down: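 SRB read-out at 560 nm (0.1% stain, TCA-fixed cells) gauges overt cytotoxicity in a human skin keratinocyte–fibroblast co-culture 24 h post-dosing. Signal change was fitted bidirectionally relative to DMSO control.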

E-selectin (Homo sapiens), sequence (P16581 whole entry, looked up): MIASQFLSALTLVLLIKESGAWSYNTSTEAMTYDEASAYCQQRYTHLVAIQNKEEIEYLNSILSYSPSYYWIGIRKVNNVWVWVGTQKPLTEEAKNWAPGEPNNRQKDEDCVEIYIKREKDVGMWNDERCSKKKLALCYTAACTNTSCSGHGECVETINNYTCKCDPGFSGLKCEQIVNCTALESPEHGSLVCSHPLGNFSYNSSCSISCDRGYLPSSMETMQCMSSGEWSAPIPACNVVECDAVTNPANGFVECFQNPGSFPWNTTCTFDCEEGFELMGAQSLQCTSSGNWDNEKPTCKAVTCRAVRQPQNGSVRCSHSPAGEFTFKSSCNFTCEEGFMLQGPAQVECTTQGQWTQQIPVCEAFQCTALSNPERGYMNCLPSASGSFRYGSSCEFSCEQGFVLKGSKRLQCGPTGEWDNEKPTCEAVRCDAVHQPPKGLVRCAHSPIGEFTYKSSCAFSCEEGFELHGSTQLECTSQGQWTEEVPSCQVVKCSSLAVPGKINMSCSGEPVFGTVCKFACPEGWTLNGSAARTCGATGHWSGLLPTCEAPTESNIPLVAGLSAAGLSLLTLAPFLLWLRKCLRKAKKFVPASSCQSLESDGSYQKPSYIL

With `COc1ccc(O)c(C(C)(C)C)c1`, the outcome in assay [1], in assay [2], in assay [3], in assay [4], in [5] and in [6] was inactive. The outcome in assay [7], in assay [8], in [9], in assay [10], in assay [11] and in assay [12] was inactive. Besides, the outcome with CD40, CD40 (gene 958) is “inactive”; in assay [13], “inactive”; in assay [14], “inactive”; in [15] it was “inactive”; in [16], “inactive”; in assay [17], “inactive”.
With `CCCCCCCCCc1ccc(O)cc1`, the AC50 (commonly the concentration at which the activity in the assay is half-maximal) in assay [1] was 16.9 µM (active); in assay [2], 15.4 µM (active); in assay [3] it was 13.3 µM (active); in assay [4], 15.5 µM (active); in [5] it was 15.1 µM (active); in assay [6], 13.4 µM (active). The AC50 in assay [18] is 14.6 µM (active); in assay [7], 15.6 µM (active); in assay [8], 14.6 µM (active); in assay [9] it was 13.5 µM (active); in assay [11] it was 13.2 µM (active); in [12], 17.2 µM (active). Besides, the AC50 is 22.6 µM (active) in the assay with CD40, CD40 (gene 958); 29.9 µM (active) in [13]; 27.6 µM (active) in assay [14]; 23.1 µM (active) in [15]; 22 µM (active) in assay [16].
Consider `CCC(C)(c1ccc(O)cc1)c1ccc(O)cc1`, for which the result in assay [1], in assay [2], in assay [4], in assay [5], in [6] and in [7] was inactive. Also, the outcome in assay [8], in assay [9], in [10], in assay [11], in assay [12] and in assay [13] was inactive. For the same compound, the outcome in assay [14] and in assay [16] was inactive. Besides, the AC50 in assay [3] and in assay [15] was 20 µM (active) in each case.
In the case of `Oc1ccc(C(c2ccc(O)cc2)(C(F)(F)F)C(F)(F)F)cc1`, the AC50 in assay [1] was 15.8 µM (active); in assay [3], 7.41 µM (active); in assay [4], 12.8 µM (active); in assay [5], 37.7 µM (active); in assay [6] it was 17.3 µM (active); in assay [18], 24.1 µM (active). For the same compound, the AC50 is 32.1 µM (active) in assay [7]; 21.1 µM (active) in assay [8]; 23.7 µM (active) in assay [9]; 17.7 µM (active) in assay [10]; 20 µM (active) in assay [11]; 34.2 µM (active) in [12]. Besides, the AC50 was 32.4 µM (active) in assay [13]; 32.1 µM (active) in assay [14]; 28 µM (active) in assay [15]; 20.2 µM (active) in assay [16]; 27.5 µM (active) in [17].
As for `Clc1ccc(C(Cl)(Cl)Cl)cc1`, the result in [1], in assay [2], in [3], in assay [4], in assay [5] and in [6] was inactive. Also, the outcome in [7], in assay [8], in assay [9], in [10], in assay [11] and in [12] was inactive. Moreover, the outcome in assay [13], in assay [14], in [15], in assay [16] and in assay [17] was inactive.
On to `Oc1ccc(Cl)cc1Cl`, for which the result in assay [1], in assay [2], in [3], in [4], in [5] and in assay [6] was inactive. In addition, the outcome in assay [7], in assay [8], in [9], in assay [10], in [11] and in [12] was inactive. Further, the outcome in the assay with CD40, CD40 (gene 958) was “inactive”; in assay [13] it was “inactive”; in [14], “inactive”; in assay [15], “inactive”; in assay [16], “inactive”.
For the compound `CCC(C)c1cc([N+](=O)[O-])cc([N+](=O)[O-])c1O` (centres undefined), the outcome in assay [1], in assay [2], in [3], in [5], in [7] and in assay [8] was inactive. The result in assay [9] and in assay [12] was inactive. Moreover, the AC50 in assay [4] was 12 µM (active); in assay [6] it was 3.97 µM (active); in assay [10], 11.6 µM (active); in [11], 12.6 µM (active); in assay [13] it was 27 µM (active); in [14], 27.5 µM (active). For the same compound, the AC50 in [15] was 20 µM (active); in assay [16] it was 29.2 µM (active); in [17], 15 µM (active).
